# Assay outcomes: PubChem BioAssay, National Center for Advancing Translational Sciences (NCATS)
# IP6K1 inh: blocks human inositol hexakisphosphate kinase 1; Q92551; IP6K1 kinase, ADP-Glo luminescence, 2 h; hits give low values; activity change, % (series mostly up to about 58 µM); actives 0.81% (n = 140,000); AID 1645851; in the data active = activity change below about -25%; also: % is scaled to controls: 0 for no effect and ±100 for the full control effect
#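 ADP-Glo luminescence measures ADP made by human IP6K1 during a 2 h RT reaction with ATP/IP6 (mix at 1.3 mM/130 uM); top library doses 57.5 and 19.1 uM final.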
# KDM5B inh: KDM5B demethylase inhibition. Q9UGL1. actives 2.6% (n = 220,000). KDM5B demethylase, FDH-coupled NADH fluorescence (FDH is formaldehyde dehydrogenase). Potency, µM (titrated, usually from 57.7 µM), usual class: inhibitors; active = well fitted inhibition curve with a large enough effect; inconclusive = small, poorly fitted or top-dose-only effect; inactive = no such curve, though single readings can be large or run the other way; also: potency is read from the fitted curve at half-maximal effect; 0% is about no effect; nearly all actives have a fitted effect of over 70% in size
#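 Here, H3K4me3 peptide (12.5 µM in substrate mix) is demethylated by KDM5BΔAP, 200 nM final, after 10 min compound exposure. Formaldehyde product is coupled through FDH (0.25 U/mL in mix) to NADH fluorescence; 30-min ΔRFU feeds dose-response curves.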
# Numbers without * were called inactive; i = inactive; ? = inconclusive; . = no result given. Most compounds without a hit are left out; they make up all but 2.8% or so of the library.
SMILES,IP6K1 inh,KDM5B inh
Cc1nc(C)c(C(=O)N2CCC3(CC2)CN(c2ncccn2)CC3CO)s1 (centres undefined),-0.9,25.1µM*
Cc1noc(-c2ccc(OC3CN(C(=O)c4sccc4C)C3)cc2)n1,-7.2,i
CCOc1ccc(C(=O)NC(C)C(=O)N2CCN(c3ccccn3)CC2)cc1 (centres undefined),1.5,?
CN1Cc2ccc(N3CCOCC3)nc2C(C)(C(=O)NCCCn2ccnc2)C1 (centres undefined),3.3,31.6µM*
CCc1noc(-c2cccn3c(CNC(=O)c4cc(Cl)ccc4F)nnc23)n1,-4.6,28.2µM*
COc1ccc(NC(=O)Nc2ccc(C)n(CC(=O)O)c2=O)cc1,-4.7,i
CC(C)(C(=O)O)c1cnc(N2CCN(CCO)CC2)nc1N1CCOCC1,-8.8,i
O=C(CSc1nc(=O)n(Cc2cccnc2)c2c1CCC2)N1CCCC1,.,i
CNC(=O)c1ccc2c(c1)n(Cc1ccc(OC)cc1)c(=O)c1ccnn12,9.0,i
Cc1nn2c(c1-c1ccccc1-c1ccccc1)N(Cc1ccccc1)CCC2,-2.0,31.6µM*
CC(C)NC(=O)NCCNC(=O)c1cccc(-c2ccsc2)c1,1.8,.
CCOc1ccc(-c2cc3c(=O)n(Cc4nc(-c5ccc(OC(C)C)cc5)oc4C)ccn3n2)cc1Cl,-8.7,?
CN(C)C(=O)N1CCC(C(=O)N2CCC3(CC2)CC(=O)Nc2ccccc2O3)CC1,2.0,.
CCCn1cc2c3c(cccc31)CN(C(=O)COc1ccccc1)CC2,28.4,31.6µM*
Cc1ccccc1/C=C/c1ccc2ccccc2n1,.,i
COc1ccc(CC(=O)N2CCCC(N3C(=O)c4c(c(C)nn4-c4ccccc4)C3C(C)C)C2)cc1 (centres undefined),10.4,.
CCCN1C(=O)c2ccccc2NC1c1cc2ccccc2[nH]c1=O (centres undefined),.,i
Cc1noc(C)c1-c1nccc2c(=O)cc(N(C)C3CCOCC3)oc12,-10.3,?
CSc1ccc(-c2nc(CN3CCN(C(=O)N(C)C)CC3)c(C)o2)cc1,-2.1,?
O=c1cc(N2CCOCC2)oc2c(Nc3ccccc3)nccc12,-8.1,i
COc1ccccc1-c1nccc2c(=O)cc(N3CCOCC3)oc12,-10.6,?
Cc1ccc(-c2nc(CNC(=O)[C@@H]3CCC[C@H](N)C3)[nH]c2-c2ccccn2)cc1,-9.2,28.2µM*
COc1cccc(-c2ccc(C(=O)N3CCC(NC(=O)Nc4ccccc4F)CC3)cc2)c1,6.9,.
CC1COCCN1C(=O)Cn1cnc2sccc2c1=O (centres undefined),.,i
CN(CC(=O)Nc1cccc(F)c1)C(=O)CCc1ncc(-c2ccc(Cl)cc2Cl)o1,.,i
SMILES,IP6K1 inh,KDM5B inh
Cc1cc(C)cc(NC(=O)c2cc3n(n2)CC(c2ccc(Cl)cc2)OC3)c1 (centres undefined),-8.8,25.1µM*
O=C(NCC(F)F)c1nc2sccn2c1Br,5.4,i
Cc1ccccc1C(=O)N1CCN(c2nc3ncccc3o2)CC1,-3.3,?
O=C(Cn1cccc1-c1nc(-c2ccc3c(c2)OCO3)no1)Nc1ccc2c(c1)OCCO2,0.1,?
O=C(NCc1ccc(Cl)cc1)c1nc2sccn2c1-c1ccncc1,6.2,.
O=C(c1nc(-c2cccc(C(F)(F)F)c2)c2ccccn12)N1CCN(c2ncccn2)CC1,36.7,25.1µM*
COc1cc(C2c3c(oc4cc(C)c(C)cc4c3=O)C(=O)N2CCCN2CCOCC2)ccc1O (centres undefined),37.0,?
CN(C)C(=O)c1cc(Br)cn2ccnc12,-6.0,35.5µM*
COc1ccc(CC(=O)N[C@H]2[C@H](O)[C@H](O)C[C@@H]2c2ccc(N3CCOCC3)nc2)cc1,11.1,31.6µM*
CN(C)c1cccc(C(=O)NC2CCN(c3cc(-c4ccccc4)[nH]n3)C2)c1 (centres undefined),6.1,25.1µM*
O=C(Cc1c[nH]c2ncc(-c3cccnc3)cc12)NC1CCOCC1,-20.6,i
CCOc1ccc(-c2cc3c(=O)n(CCNC(=O)c4ccc(OC)cc4)ccn3n2)cc1,2.3,?
O=C(c1ccccc1Cl)N1CCN(c2nc3ncccc3o2)CC1,5.8,20µM*
Cn1ncc2c(C(=O)NCCc3ccccc3F)cc(-c3ccc(F)cc3)nc21,3.6,.
CCC(C)C(=O)Nc1c(C(=O)OC)n(CC2CCCO2)c2ncc(NC(C)CCO)cc12 (centres undefined),-3.2,6.31µM*
COC(=O)N1CCN(c2ccc3nnc(-c4ccccc4)n3n2)CC1,4.3,.
COc1cc(N2CCC(N3CCN(C)CC3)CC2)ccc1Nc1ncc(Cl)c(-c2c[nH]c3ccccc23)n1,-18.3,.
CCN1CCN(C(=O)c2ccc(-c3nnc4ccc(NC(=O)C5CCC5)cn34)cc2)CC1,-7.2,20µM*
O=C(NC1CCN(c2cc(N3CCOCC3)cnn2)C1)C1CC1 (centres undefined),6.0,.
FC(F)(F)c1ccc(CN2CCCC3(CC(Cc4ccccc4)=NO3)C2)cc1 (centres undefined),6.9,i
O=c1cc(N2CCOCC2)oc2c(-c3cncnc3)nccc12,-11.6,25.1µM*
Cc1ccc(-c2nnc3ccc(N4CCN(Cc5ccccc5)CC4)nn23)nc1,-9.0,35.5µM*
O=C(c1ccccc1F)N1C[C@@H](CO)[C@H](c2nc(C3CC3)no2)C1,-8.9,i
